We go through ten molecules from PubChem BioAssay (Tox21).

The nature of test [1]: qHTS assay to identify small molecule agonists of H2AX - cell viability counter screen (AID 1224847; calls by dose curve; also: top concentration of the series differs between compounds; nearly all actives have a fitted effect of over 30% in size). A digest of the protocol:
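Compounds tested at 15 concentrations were incubated 3 hr at 37C with wild-type CHO-K1 cells; cellular ATP-based luminescence (CellTiter-Glo) indicated viability.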
For orientation: Quantitative high-throughput screening tests each substance at several concentrations.

Test [2] in a line: qHTS assay to identify small molecule antagonists of the estrogen related receptor (ERR) signaling pathway from Tox21 library (AID 1224848). Also: nearly all actives have a fitted effect of over 50% in size. A digest of the protocol: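 Antagonist-mode screen of the Tox21 10K library in an NTP-provided ERR reporter cell line; 18 h compound exposure at 37 C, luminescence measured with ONE-Glo.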
Test [3] is described as follows: qHTS assay to identify small molecule agonists of the estrogen related receptor (ERR) signaling pathway from Tox21 library (AID 1224849; calls by dose curve; also: nearly all actives have a fitted effect of over 15% in size). The note with it: ERR reporter cell line, ONE-Glo luciferase, 18 h. A digest of the protocol: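 Agonist signal is luciferase luminescence from an ERR reporter cell line treated 18 h at 37 C with DMSO-dissolved compounds, read 30 min after ONE-Glo addition at room temperature.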

Test [4] is described as follows: qHTS RealTime-Glo MT Cell Viability Assay in HEK293 cells - 32 hour (AID 1224868). Also: nearly all actives have a fitted effect of over 50% in size. Also: potency is read from the fitted curve at half-maximal effect. A digest of the protocol:
(§1)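 Cells + reagent dispensed (600 cells/well, HEK293) → 5 h at 37 C/5% CO2 → 23 nL compound in DMSO pinned → 40 h at 37 C → luminescence read at 0, 8, 16, 24, 32, 40 h.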

Test [5] is described as follows: A CellTox Green Cytotoxicity Assay to monitor cytotoxicity in HEK293 cells - 0 hour (AID 1224869). Also: nearly all actives have a fitted effect of over 50% in size. A digest of the protocol:
(§2)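 Cytotoxicity was tracked continuously in HEK293 cells by a DNA-binding dye excluded from viable cells. Compounds were transferred in DMSO 5 h after seeding; fluorescence was recorded at intervals up to 40 h.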

The nature of test [6]: qHTS RealTime-Glo MT Cell Viability Assay in HepG2 cells - 40 hour (AID 1224870). Also: nearly all actives have a fitted effect of over 50% in size. Also: potency is read from the fitted curve at half-maximal effect. A digest of the protocol: (§3)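 Real-time viability: cells seeded at 600 per well together with NanoLuc and cell-permeant prosubstrate, compounds added after 5 h incubation. Luminescence tracked at 0, 8, 16, 24, 32 and 40 h of exposure.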
The nature of test [7]: A CellTox Green Cytotoxicity Assay to monitor cytotoxicity in HEK293 cells - 40 hour (AID 1224871). Also: nearly all actives have a fitted effect of over 45% in size. A digest of the protocol: as §2
Test [8] can be described thus: qHTS RealTime-Glo MT Cell Viability Assay in HEK293 cells - 16 hour (AID 1224872). A digest of the protocol: as §1
Test [9] can be described thus: qHTS RealTime-Glo MT Cell Viability Assay in HepG2 cells - 8 hour (AID 1224873). Also: nearly all actives have a fitted effect of over 55% in size. A digest of the protocol: as §3
Test [10] can be described thus: qHTS RealTime-Glo MT Cell Viability Assay in HEK293 cells - 40 hour (AID 1224874). Also: nearly all actives have a fitted effect of over 50% in size. Also: potency is read from the fitted curve at half-maximal effect. To be noted: RealTime-Glo luminescence; max response: stronger effect = lower value. A digest of the protocol: (§4)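 Nonlytic bioluminescent viability monitoring. HEK293 at 600 cells/well with reagent; 5 h settle; compound transfer by pintool; plates held at 37 C and read at set time points.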
Test [11] can be described thus: A CellTox Green Cytotoxicity Assay to monitor cytotoxicity in HEK293 cells - 24 hour (AID 1224875). Also: nearly all actives have a fitted effect of over 45% in size. A digest of the protocol: as §2
Test [12] is described as follows: A CellTox Green Cytotoxicity Assay to monitor cytotoxicity in HepG2 cells - 16 hour (AID 1224876). Also: nearly all actives have a fitted effect of over 45% in size. Also: potency is read from the fitted curve at half-maximal effect. A digest of the protocol: (§5)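 Real-time, homogeneous cytotoxicity readout: dead-cell DNA staining by CellTox Green in HepG2 monolayers, fluorescence measured at timed intervals up to 40 h of continuous compound exposure.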
Test [13] can be described thus: qHTS RealTime-Glo MT Cell Viability Assay in HepG2 cells - 32 hour (AID 1224877). Also: nearly all actives have a fitted effect of over 55% in size. Also: potency is read from the fitted curve at half-maximal effect. A digest of the protocol: (§6)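 Real-time, nonlytic viability: 600 HepG2 cells/well mixed with NanoLuc enzyme plus prosubstrate; 5 h settle, compound (DMSO) added by pintool; luminescence monitored over 40 h at 37 C.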
Test [14] can be described thus: A CellTox Green Cytotoxicity Assay to monitor cytotoxicity in HepG2 cells - 24 hour (AID 1224878). Also: nearly all actives have a fitted effect of over 45% in size. A digest of the protocol: as §5
Test [15] can be described thus: A CellTox Green Cytotoxicity Assay to monitor cytotoxicity in HepG2 cells - 40 hour (AID 1224879). Also: nearly all actives have a fitted effect of over 40% in size. A digest of the protocol:
as §5

Test [16] can be described thus: qHTS RealTime-Glo MT Cell Viability Assay in HEK293 cells - 0 hour (AID 1224880). A digest of the protocol: as §4
The nature of test [17]: A CellTox Green Cytotoxicity Assay to monitor cytotoxicity in HEK293 cells - 32 hour (AID 1224881). Also: nearly all actives have a fitted effect of over 40% in size. Also: potency is read from the fitted curve at half-maximal effect. A digest of the protocol:
as §2

The nature of test [18]: A CellTox Green Cytotoxicity Assay to monitor cytotoxicity in HepG2 cells - 0 hour (AID 1224882). Also: nearly all actives have a fitted effect of over 35% in size. A digest of the protocol:
as §5

A short description of test [19]: A CellTox Green Cytotoxicity Assay to monitor cytotoxicity in HepG2 cells - 32 hour (AID 1224883). Also: nearly all actives have a fitted effect of over 50% in size. A digest of the protocol: as §5
The nature of test [20]: qHTS RealTime-Glo MT Cell Viability Assay in HepG2 cells - 24 hour (AID 1224867). Also: nearly all actives have a fitted effect of over 50% in size. Also: potency is read from the fitted curve at half-maximal effect. A digest of the protocol:
as §6

Values joined by “and” are separate entries in the source; they are usually repeats but may differ in a detail not shown here. Equal values may be shown once. Inconclusive results are not listed. More than one record can exist for a structure, and the calls need not agree. Active and inactive are the calls of the source. Unless noted, calls follow the shape of the dose curve; as a rule, active = well fitted curve in the direction sought with a large enough effect in the repeat runs; inconclusive = weak or mixed curves; inactive = no such curve, though single readings can be large; an effect the other way counts as inactive or inconclusive.
% is scaled to controls: 0 for no effect and ±100 for the full control effect.

As for `O=[N+]([O-])c1ccccc1O`, the Potency entry in test [1], in test [2], in test [4], in [5], in test [6] and in test [7] was “inactive” in each case. The Potency result in test [8], in test [9], in test [11], in test [12], in test [13] and in test [14] was “inactive” throughout. Besides, the Potency entry in [15], in test [17], in [18] and in [19] was “inactive” in each case. For the same molecule, the activity change, positive = activation in [3] (at 92.4 µM (top of the series)) is 2.74% (inactive) and 26.9% (inactive) and 8.3% (inactive). Moreover, in test [10], the max response is 3.7% (inactive) and -2.87% (inactive) and 7.99% (inactive). The call in test [16] was inactive.
Consider `CC[N+]1(C)CCCC1`, for which the Potency entry in test [1], in test [20], in test [5], in [6], in test [7] and in test [8] was “inactive” each time. Also, the Potency result in test [9], in test [11], in test [12], in [13], in test [14] and in [15] was “inactive” in each case. For the same molecule, the Potency result in test [17], in test [18] and in test [19] was “inactive” throughout. Moreover, the Potency entry in test [4] is “inactive and 21.9 µM (active)”; in [10], 21.9 µM (active). In test [10], the max response was 3.6% (inactive) [middle of 4 runs]. For the same molecule, the molecule was called inactive in test [16].
For the molecule `O=C(O)CCl`, the Potency result in test [1], in test [2], in [4], in [5], in [6] and in test [7] was “inactive” throughout. The Potency entry in [8], in [9], in test [11], in [12], in test [13] and in test [14] was “inactive” in each case. Besides, the Potency entry in test [15], in test [17], in [18] and in [19] was “inactive” in each case. For the same molecule, the activity change, positive = activation in test [3] (at 92.4 µM (top of the series)) was 5.04% (inactive) and -0.191% (inactive) and -5.49% (inactive). Further, in test [10], the max response was 1.08% (inactive) and -1.37% (inactive). Also, in test [16], the outcome was inactive.
For `CCC[N+]1(C)CCCC1`, the Potency result in test [1], in test [20], in test [4], in test [5], in [7] and in [8] was “inactive” in each case. The Potency entry in test [9], in test [11], in [12], in test [14], in test [15] and in test [17] was “inactive” throughout. Moreover, the Potency result in test [18] and in test [19] was “inactive” each time. In addition, the Potency entry is “inactive and 34.9 µM (active)” in test [6]; “inactive and 49.3 µM (active)” in test [13]. In addition, the molecule was called inactive in test [16].
Take `O=P1(N(CCCl)CCCl)NCCCO1` (stereo unspecified): the Potency entry in [1], in test [2], in test [20], in test [4], in [5] and in [6] was “inactive” each time. In addition, the Potency entry in test [7], in [8], in test [9], in test [11], in test [12] and in test [13] was “inactive” each time. Besides, the Potency entry in [14], in test [15], in test [17], in test [18] and in test [19] was “inactive” in each case. Moreover, the activity change, positive = activation in test [3] (at 42.5 µM (top of the series)) is -7.16% (inactive); in test [3] (at 92.4 µM (top of the series)), -1.25% (inactive) and 0.0597% (inactive). For the same molecule, the max response in test [10] is 4.44% (inactive) and 0.328% (inactive) and -5.68% (inactive). The result in test [16] was inactive.
With `CCCC[n+]1cccc(C)c1`, the Potency entry in test [1], in [20], in [4], in test [5], in test [7] and in test [8] was “inactive” each time. Further, the Potency entry in test [9], in [11], in test [12], in test [14], in test [15] and in [17] was “inactive” throughout. Further, the Potency result in test [18] and in test [19] was “inactive” throughout. The Potency entry in [6] was “inactive and 49.6 µM (active)”; in [13] it was “inactive and 55.7 µM (active)”. The max response in [10] is 7.15% (inactive) [middle of 6 runs]. The result in test [16] was inactive.
With `COP(=O)(OC)C(O)C(Cl)(Cl)Cl` (stereo unspecified), the Potency result in test [1], in test [2], in test [4], in [5], in [6] and in [7] was “inactive” throughout. Moreover, the Potency entry in test [8], in test [9], in [11], in test [12], in test [13] and in test [14] was “inactive” each time. The Potency entry in [15], in test [17], in [18] and in test [19] was “inactive” throughout. Besides, the activity change, positive = activation in [3] (at 42.5 µM (top of the series)) was 0.23% (inactive); in test [3] (at 92.4 µM (top of the series)), -17% (inactive) and -12.3% (inactive). Also, the max response in [10] was -4.55% (inactive) and 3.86% (inactive). Moreover, in test [16], the result was inactive.
For the molecule `O=c1[nH]c(=O)n(Cl)c(=O)n1Cl`, the Potency result in test [1], in test [2], in [20], in test [4], in test [5] and in test [6] was “inactive” in each case. The Potency entry in test [7], in test [8], in [9], in test [11], in test [12] and in [13] was “inactive” throughout. Moreover, the Potency result in test [14], in test [15], in test [17], in [18] and in test [19] was “inactive” each time. In addition, in [3] (at 92.4 µM (top of the series)), the activity change, positive = activation is 2.32% (inactive) and 2.59% (inactive) and 1.02% (inactive). Besides, the max response in test [10] is 3.74% (inactive) and 3.92% (inactive) and 2.88% (inactive). In addition, the molecule was classed as inactive in test [16].
Consider `CCC[N+]1(C)CCCCC1`, for which the Potency entry in test [1], in test [20], in test [4], in test [5], in test [7] and in [8] was “inactive” in each case. The Potency result in test [9], in test [11], in [12], in test [14], in [15] and in [17] was “inactive” throughout. In addition, the Potency result in test [18] and in [19] was “inactive” throughout. For the same molecule, the Potency result in test [6] was “inactive and 24.6 µM (active)”; in test [13], “inactive and 34.8 µM (active)”. Further, in [10], the max response was -1.58% (inactive) and 7.15% (inactive) and 0.391% (inactive). Besides, the outcome in [16] was inactive.
In the case of `Oc1cccc2cccnc12`, the Potency entry in [1], in test [5], in test [8], in test [9], in [11] and in [18] was “inactive” each time. Also, the Potency entry in test [20] is “inactive and 3.47 µM (active)”; in test [4], 20.7 µM (active) and 5.49 µM (active) and inactive; in test [6], “inactive and 3.09 µM (active)”; in test [10] it was 13.9 µM (active) and 23.3 µM (active) and 12.7 µM (active); in test [12], “inactive and 6.16 µM (active)”; in [13] it was “inactive and 3.09 µM (active)”. Further, in test [17], the Potency is 17.5 µM (active) and 6.16 µM (active) and inactive. In test [10], the max response is -0.234% (inactive). Moreover, the outcome in test [16] was inactive.
